The results in this text go back to PubChem BioAssay (NCATS).

Inconclusive results are not listed. Values without a mark were called inactive. Active and inactive are the calls of the source. Calls come from the whole dose curve; as a rule, active = well fitted inhibition curve with a large enough effect; inconclusive = small, poorly fitted or top-dose-only effect; inactive = no such curve, though single readings can be large or run the other way. Where a SMILES comes first, the peptide text is derived from it. [ ]: non-standard residue; d: D form. 2Abz = Nc1ccccc1C(=O)O

Assay [1] relates to Zika virus NS2B-NS3 protease (unlinked complex). Description: Primary screen GU Rhodamine qHTS for Zika virus inhibitors: Unlinked NS2B-NS3 protease assay (AID 1347159). Note: nearly all actives have a fitted effect of over 60% in size. The essentials:
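Noncovalent NS2B hydrophilic domain/NS3 protease complex (25 nM final) in 10 mM Tris-HCl pH 8.0, 0.01% Tween 20, preincubated 15 min with compounds (up to 114 microM), then 1.5 microM Rhodamine110 substrate. Fluorescence change over 15 min fitted to 4-parameter Hill.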
For orientation: Quantitative high-throughput screening tests each substance at several concentrations.

Assay [2] deals with Zika virus NS2B-NS3 protease (linked construct). The assay is described as follows: Primary screen NINDS Rhodamine qHTS for Zika virus inhibitors (AID 1347160). Note: nearly all actives have a fitted effect of over 55% in size. The procedure, abridged:
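Purified NS2B-NS3 protease with the NS2B hydrophilic domain joined by a flexible linker (25 nM) in 10 mM Tris-HCl pH 8.0, 0.01% Tween 20, preincubated 15 min at RT with compound; Rhodamine110 peptide substrate 1.5 µM; fluorescence change over 15 min; 4-parameter Hill fit.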
% is set by controls: 0 for no effect and ±100 for the full control effect.

`COC1CC(=O)C23C(=O)NC(CC(C)C)C2C(C)C(C)=CC3/C=C(\C)CCC1O` (centres undefined): the Potency entry in assay [1] and in assay [2] was “inactive” throughout.

As for `C[C@@H]1O[C@@H](O[C@H]2[C@H](OC(=O)[C@]34CCC(C)(C)C[C@H]3C3=CCC5[C@@]6(C)CC[C@H](O[C@@H]7O[C@H](CO[C@@H]8OC[C@H](O)[C@H](O)[C@H]8O)[C@@H](O)[C@H](O)[C@H]7O)C(C)(C)C6CC[C@@]5(C)[C@]3(C)C[C@H]4O)OC[C@@H](O)[C@@H]2O)[C@H](O)[C@H](O)[C@H]1O[C@@H]1OC[C@H](O)[C@H](O[C@@H]2OC[C@@H](O)[C@H](O)[C@H]2O)[C@H]1O` (some centres undefined), the activity change, negative = inhibition was -11.8% [at 19.1 µM] in assay [1] and -14.5% [at 10.7 µM] in assay [2].

As for `CCCC(N[C@@H](C)C(=O)N1[C@H](C(=O)O)C[C@@H]2CCCC[C@@H]21)C(=O)OCC` (some centres undefined), the Potency entry in assay [1] and in assay [2] was “inactive” in each case.

Consider `OC[C@H]1O[C@@H](n2cnc3c(NCc4ccc(O)cc4)ncnc32)[C@H](O)[C@@H]1O`, for which the Potency result in assay [1] and in assay [2] was “inactive” throughout.

For the compound `CC1=CC(=O)C2C(C)(C)CC(O)CC2(C)C1CO` (centres undefined), the Potency entry in assay [1] and in assay [2] was “inactive” throughout.

As to `CCNC(=O)CCC/C=C\C[C@@H]1[C@@H](/C=C/C(O)CCc2ccccc2)[C@@H](O)C[C@@H]1O` (some centres undefined), the Potency result in assay [1] and in assay [2] was “inactive” in each case.

`COc1ccccc1-n1c(SCC(=O)Nc2nc3ccc(C)cc3s2)nc2c(c1=O)SCC2`: the Potency result in assay [1] and in assay [2] was “inactive” in each case.

With `C/C=C(\C)C(=O)O[C@@H]1CC2[C@@H](CC=C3C[C@@H](O[C@H]4C[C@H](OC)[C@H](O[C@H]5C[C@H](OC)[C@H](O[C@H]6C[C@H](OC)[C@H](O[C@H]7C[C@@H](OC)[C@H](O[C@@H]8O[C@H](CO)[C@@H](O)[C@H](O)[C@H]8O)[C@@H](C)O7)[C@@H](C)O6)[C@@H](C)O5)[C@@H](C)O4)CC[C@@]32C)[C@@]2(O)CC[C@H](C(C)=O)[C@@]12C` (some centres undefined), the activity change, negative = inhibition in assay [1] was 20.3% [at 19.1 µM]; in assay [2] it was 1.97% [at 10.7 µM].

For `C=C1CC/C=C(/CO)C(=O)C[C@@H]2[C@@H]1CC2(C)C`, the Potency entry in assay [1] and in assay [2] was “inactive” each time.

With `C=C1[C@@H]2CC[C@@]3(C)[C@H](c4ccoc4)OC(=O)C[C@]13O[C@H]1CC(=O)C(C)(C)[C@H](CC(=O)OC)[C@]12C`, the Potency result in assay [1] and in assay [2] was “inactive” in each case.

As to `C=C1CCC[C@]2(C)C[C@]3(O)OC(=O)C(C)=C3C[C@@H]12`, the Potency result in assay [1] and in assay [2] was “inactive” each time.

`COc1cc(/C=C/c2cc(O)cc(O[C@@H]3O[C@H](CO)[C@@H](O)[C@H](O)[C@H]3O)c2)ccc1O`: the Potency result in assay [1] and in assay [2] was “inactive” each time.

For `C[C@@H](O)[C@H](N)C(=O)N1CCC[C@H]1C(=O)N1CCC[C@H]1C(=O)N[C@H](C(N)=O)[C@@H](C)O` (H-TPPT-NH2), the values for the activity change, negative = inhibition in assay [1] and in assay [2] were -7.3% [at 19.1 µM] and 20.4% [at 10.7 µM], respectively.

For `CC(C)(O)c1ccc2c(c1)C(O)CC1C(C)(C(=O)O)CCCC21C` (centres undefined), the Potency result in assay [1] and in assay [2] was “inactive” throughout.

`C=C1C2=CC(O)C(C)C1(C)CC/C(C)=C/CCC1(C)OC1C2=O` (centres undefined): the Potency entry in assay [1] and in assay [2] was “inactive” throughout.

As for `O=c1c2ccccc2nc2n1CCC2O` (centres undefined), the Potency result in assay [1] and in assay [2] was “inactive” in each case.

For the compound `C=C1CCC2(OC1)OC1CC3C4CC=C5CC(O)CC(O[C@@H]6OC[C@@H](O)[C@H](O)[C@H]6O)C5(C)C4CCC3(C)C1(O)C2C` (some centres undefined), the Potency result in assay [1] and in assay [2] was “inactive” each time.

In the case of `COC1=CC(=O)O[C@@H](CCc2ccccc2)[C@@H]1O`, the Potency entry in assay [1] and in assay [2] was “inactive” each time.

On to `Cc1nnc(C(C)C)n1C1CC2CCC(C1)N2CC[C@H](NC(=O)C1CCC(F)(F)CC1)c1ccccc1` (some centres undefined), for which the Potency entry in assay [1] and in assay [2] was “inactive” throughout.

Consider `CCC(C)C1NC(=O)C2CCCN2C(=O)C(C(C)C)NC(=O)c2ccccc2NC(=O)C(Cc2ccc(O)cc2)NC(=O)C(C)NC(=O)C(C(C)O)NC1=O` (centres undefined) (cyclo([2Abz]VPITAY); configuration not given here), for which the Potency result in assay [1] and in assay [2] was “inactive” in each case.

Regarding `O=S(=O)(NC1CCNCC1)c1cc(S(=O)(=O)c2ccccc2)ccc1C(F)(F)F`, the Potency result in assay [1] and in assay [2] was “inactive” each time.

As for `CCS(=O)(=O)N1CCC([C@@H](C)n2c(C)c(C(=O)NCc3c(OC)cc(C)[nH]c3=O)c3ccccc32)CC1`, the Potency entry in assay [1] and in assay [2] was “inactive” throughout.

In the case of `C/C(=C\CCC(C)(O)c1ccc(C)cc1)C(=O)O` (centres undefined), the Potency result in assay [1] and in assay [2] was “inactive” in each case.

Take `C[C@@H]1O[C@@H](O[C@H]2[C@H](O[C@H]3CC[C@@]4(C)C(CC[C@]5(C)C4CC=C4[C@@H]6CC(C)(C)CC[C@]6(C(=O)O)CC[C@]45C)[C@]3(C)CO)OC[C@H](O)[C@@H]2O)[C@H](O)[C@H](O[C@@H]2OC[C@@H](O)[C@H](O)[C@H]2O)[C@H]1O` (some centres undefined): the Potency result in assay [1] and in assay [2] was “inactive” each time.

`COc1c(OC2OC(CO)C(O)C(O)C2O)ccc(O)c1C(=O)OCc1ccccc1O[C@@H]1O[C@H](CO)[C@@H](O)[C@H](O)[C@H]1O` (some centres undefined): the Potency entry in assay [1] and in assay [2] was “inactive” throughout.

Take `O=C(/C=C/c1ccc(O)cc1)OCC1=CC2OC(=O)C3=CO[C@@H](O[C@@H]4O[C@H](CO)[C@@H](O)[C@H](O)[C@H]4O)[C@H]1[C@@H]32` (some centres undefined): the Potency result in assay [1] and in assay [2] was “inactive” each time.

For `CC1OC(O[C@H]2[C@@H](O)C[C@@]3(C)C([C@H](O)C[C@]4(C)C3CC=C3C5CC(C)(C)CC[C@]5(C(=O)OC5OC(CO)C(O)C(O)C5OC5OCC(OC6OCC(OC7OCC(O)C(O)C7O)C(O)C6O)C(OC6OCC(O)(CO)C6O)C5O)CC[C@]34C)[C@]2(C)CO)C(O)C(O)C1O` (some centres undefined), the activity change, negative = inhibition in assay [1] was 27.1% [at 19.1 µM]; in assay [2], -1.39% [at 10.7 µM].
